Where “and” joins values, the source holds several entries; their conditions need not be identical. Equal values may be shown once. Results filed as inconclusive are left out. Some compounds were tested as several samples or in several runs, with calls that do not always agree. Calls of active or inactive are those of the source. The call rests on the fitted dose curve; in most records, active means well fitted curve in the direction sought with a large enough effect in the repeat runs; inconclusive means weak or mixed curves; inactive means no such curve, though single readings can be large; an effect the other way counts as inactive or inconclusive.
Assays:
[1] = Caspase-3/7 induction in HepG2 cells by small molecules, qHTS assay (AID 1346978); further: nearly all actives have a fitted effect of over 15% in size; further: potency means the concentration at half of the fitted maximal effect
In short: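 Wild-type HepG2 cells (2,000/well) were settled 5 h at 37 C, 5% CO2, then exposed to compounds in DMSO for 17 h. Caspase-3/7 activity was read by luminescence 30 min after adding Caspase-Glo 3/7 reagent at room temperature.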

[2] = Caspase-3/7 induction in CHO-K1 cells by small molecules, qHTS cell viability counter screen (AID 1346979); further: nearly all actives have a fitted effect of over 35% in size; further: potency means the concentration at half of the fitted maximal effect
In short: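 Seeding: 1,500 CHO-K1 cells/well. Rest: 5hr, 37C. Treatment: compounds in DMSO, 16hr. Read: CellTiter-Fluor, 1hr, fluorescence.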

[3] = Caspase-3/7 induction in CHO-K1 cells by small molecules, qHTS assay (AID 1346980); further: nearly all actives have a fitted effect of over 15% in size
In short: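 Wild-type cells were seeded at 1,500 per well and settled 5 hr at 37 C, 5% CO2, then exposed to DMSO-dissolved compounds for 17 hr. Caspase-Glo 3/7 reagent was added, and luminescence was read after 30min at room temperature.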

[4] = Caspase-3/7 induction in HepG2 cells by small molecules, qHTS cell viability counter screen (AID 1346981); further: nearly all actives have a fitted effect of over 30% in size; further: potency means the concentration at half of the fitted maximal effect; on activity change, negative = cytotoxicity: series mostly up to about 92 µM
In short: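 Viability determined by CellTiter-Fluor fluorescence in HepG2 wells also used for the luminescent Caspase-Glo 3/7 read. Compounds were present for 16 hr at 37 C, 5% CO2 before reagent addition.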

[5] = Human pregnane X receptor (PXR) small molecule agonists, qHTS cell viability counter screen (AID 1346977); further: nearly all actives have a fitted effect of over 50% in size; further: potency means the concentration at half of the fitted maximal effect
In short: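 HepG2 cells stably carrying the PXR-Luc reporter are cultured with 5% charcoal-stripped FBS and treated with compounds for 24hr. CellTiter-Fluor is added at 23hr and fluorescence is read after 1hr.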

[6] = biological target: Cytochrome P450 2D6 (Homo sapiens) (UniProt P10635); test: Cytochrome P450 Family 2 Subfamily D Member 6 (CYP2D6) small molecule antagonists: luciferase reporter qHTS assay (AID 1671196); further: nearly all actives have a fitted effect of over 50% in size; further: potency means the concentration at half of the fitted maximal effect
Sequence of Cytochrome P450 2D6 (Homo sapiens) (P10635 whole entry, looked up): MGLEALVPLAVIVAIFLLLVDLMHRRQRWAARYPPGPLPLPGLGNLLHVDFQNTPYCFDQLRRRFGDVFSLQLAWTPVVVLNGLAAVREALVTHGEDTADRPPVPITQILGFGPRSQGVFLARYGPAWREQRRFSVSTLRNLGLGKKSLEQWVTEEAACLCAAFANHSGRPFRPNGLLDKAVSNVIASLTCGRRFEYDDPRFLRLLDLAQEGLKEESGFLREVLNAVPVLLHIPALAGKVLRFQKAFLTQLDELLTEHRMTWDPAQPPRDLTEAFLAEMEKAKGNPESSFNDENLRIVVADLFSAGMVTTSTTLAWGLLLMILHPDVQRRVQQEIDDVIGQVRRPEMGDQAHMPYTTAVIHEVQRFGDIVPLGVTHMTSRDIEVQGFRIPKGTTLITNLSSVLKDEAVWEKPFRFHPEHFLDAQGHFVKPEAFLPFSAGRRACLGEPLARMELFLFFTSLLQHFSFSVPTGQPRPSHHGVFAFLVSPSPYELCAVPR
In short: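 Each well received CYP2D6 with its proluciferin substrate and chemical, sat 10 min, then got NADPH regeneration solution for 1 h at room temperature. Luminescence in RLU served as the activity measure.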

[7] = biological target: Nuclear receptor subfamily 1 group I member 2 (Homo sapiens) (UniProt O75469); test: Human pregnane X receptor (PXR) small molecule agonists, qHTS assay (AID 1346982); further: nearly all actives have a fitted effect of over 35% in size; further: potency means the concentration at half of the fitted maximal effect
Sequence of Nuclear receptor subfamily 1 group I member 2 (Homo sapiens) (O75469 whole entry, looked up): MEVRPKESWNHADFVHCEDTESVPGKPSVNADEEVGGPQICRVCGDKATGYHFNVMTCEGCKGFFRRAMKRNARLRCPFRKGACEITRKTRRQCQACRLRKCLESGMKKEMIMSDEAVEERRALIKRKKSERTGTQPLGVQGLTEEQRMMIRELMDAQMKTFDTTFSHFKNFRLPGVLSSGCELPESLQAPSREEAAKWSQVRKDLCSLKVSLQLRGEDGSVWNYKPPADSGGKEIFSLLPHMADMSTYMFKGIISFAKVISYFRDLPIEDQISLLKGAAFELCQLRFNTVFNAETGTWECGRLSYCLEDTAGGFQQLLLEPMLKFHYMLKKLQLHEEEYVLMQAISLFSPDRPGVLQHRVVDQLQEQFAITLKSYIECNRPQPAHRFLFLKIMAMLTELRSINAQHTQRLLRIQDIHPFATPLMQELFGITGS
In short: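 Compound-induced hPXR transactivation of a CYP3A4 luciferase reporter was scored in HepG2 PXR-Luc cells over 24 hr at 37 C, 5% CO2, by luminescence.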

[8] = biological target: Nuclear receptor subfamily 1 group I member 2 (Homo sapiens) (UniProt O75469); test: CYP3A4 induction through human pregnane X receptor (PXR) by small molecules, qHTS assay (AID 1346984); further: nearly all actives have a fitted effect of over 40% in size; further: potency means the concentration at half of the fitted maximal effect
In short: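 Readings come from a luciferase reporter: DPX-2 cells, which are HepG2 cotransfected with PXR and a CYP3A4-promoter construct, were exposed to test compounds for 24 h at 37C before One-Glo detection.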

[9] = biological target: Nuclear receptor subfamily 1 group I member 2 (Homo sapiens) (UniProt O75469); test: Human pregnane X receptor (PXR) activation by small molecules, qHTS assay (AID 1346985); further: nearly all actives have a fitted effect of over 40% in size; further: potency means the concentration at half of the fitted maximal effect
In short: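 DPX-2 cells (HepG2 co-transfected with a PXR response element and a CYP3A4-promoter luciferase construct) were seeded at 2,000 per well, rested 5 hr at 37C, then exposed to DMSO-dissolved compounds for 24 hr. Activation was read as luciferase luminescence.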

[10] = biological target: Nuclear receptor subfamily 1 group I member 2 (Rattus norvegicus) (UniProt Q9R1A7); test: Rat pregnane X receptor (rPXR) activation by small molecules, qHTS assay (AID 1346983); settings: rPXR luciferase reporter cells, One-Glo luminescence, 24 h; max activation: stronger effect = higher value; further: nearly all actives have a fitted effect of over 20% in size
Sequence of Nuclear receptor subfamily 1 group I member 2 (Rattus norvegicus) (Q9R1A7 whole entry, looked up): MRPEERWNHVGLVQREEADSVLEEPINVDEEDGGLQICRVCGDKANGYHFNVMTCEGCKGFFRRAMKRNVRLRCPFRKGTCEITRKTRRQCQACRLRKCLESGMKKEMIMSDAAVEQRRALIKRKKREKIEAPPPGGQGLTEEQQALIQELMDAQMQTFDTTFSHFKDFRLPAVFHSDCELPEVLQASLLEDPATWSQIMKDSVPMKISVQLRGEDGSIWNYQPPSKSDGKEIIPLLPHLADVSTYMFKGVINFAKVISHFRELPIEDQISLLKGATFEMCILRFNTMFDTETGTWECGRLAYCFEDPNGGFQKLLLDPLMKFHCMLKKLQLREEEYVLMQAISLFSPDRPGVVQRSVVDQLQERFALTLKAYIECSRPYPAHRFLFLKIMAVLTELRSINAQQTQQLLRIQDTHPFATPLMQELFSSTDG
In short: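 Cell-based rPXR luciferase reporter assay, 2,000 cells per well, rested 5hr at 37 C before compound addition in DMSO, then 24 hr at 37 C. One-Glo reagent was added and luminescence read after 30 min at room temperature.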
On the % scale 0 is the no-effect control and ±100 the full control effect.

CCC/C=C/C=O
inactive: Potency [1] | Potency [2] | Potency [3] | Potency [4]

CN(C)C
inactive: Potency [5] | Potency [1] | Potency [2] | Potency [3] | Potency [6]

C1CN(SSN2CCOCC2)CCO1
active: Potency [2] 30.3 µM and 48.6 µM | Potency [6] 78.9 µM and 31.7 µM
inactive: Potency [5] | Potency [1] | Potency [4]

Nc1ccc2c(c1)C(=O)c1ccccc1C2=O
inactive: Potency [1] | Potency [3]
active: Potency [2] 53.5 µM and 54.5 µM | Potency [4] 30.1 µM | Potency [7] 190 nM and 486 nM

[Na+]
inactive: Potency [5] | Potency [1] | Potency [2] | Potency [3] | Potency [4] | Potency [6]

CCCCCCC(C)O (stereo not given)
inactive: Potency [5] | Potency [1] | Potency [2] | Potency [3] | Potency [6]

C=CCNCC=C
inactive: Potency [5] | Potency [1] | Potency [2] | Potency [3] | Potency [4] | Potency [6]

O=C(O)CCCC(=O)O
inactive: Potency [5] | Potency [1] | Potency [2] | Potency [3] | Potency [7]
22 µM (active) and inactive: Potency [6]

CCO[Si](CCCNC(N)=O)(OCC)OCC
inactive: Potency [5] | Potency [1] | Potency [2] | Potency [3] | Potency [7] | Potency [6]

COC(=O)C(C)Oc1ccc(Oc2ncc(C(F)(F)F)cc2Cl)cc1 (stereo not given)
inactive: Potency [5] | Potency [1] | Potency [2] | Potency [3]
active: Potency [7] 61.9 µM and 61.1 µM

[O-]/[N+](=N\O)c1ccccc1
inactive: Potency [5] | Potency [1] | Potency [2] | Potency [3] | Potency [4] | Potency [6]

CC1(C)NC(=O)N(c2ccc([N+](=O)[O-])c(C(F)(F)F)c2)C1=O
inactive: Potency [5] | Potency [1] | Potency [3] | Potency [6]

CC(=O)O[C@]1(C(C)=O)CC[C@H]2[C@@H]3C=C(C)C4=CC(=O)CC[C@]4(C)[C@H]3CC[C@@]21C
active: Potency [2] 68.6 µM
inactive: Potency [5] | Potency [1] | Potency [3] | Potency [8] | Potency [9] | Potency [6]

CCCCCC=O
inactive: Potency [5] | Potency [1] | Potency [2] | Potency [3] | Potency [6]

CC[C@]12CCCN3CCc4c(n(c5ccccc45)[C@@](O)(C(=O)OC)C1)[C@@H]32
active: Potency [7] 30.6 µM and 9.44 µM | Potency [8] 12.6 µM | Potency [9] 14.1 µM | Potency [6] 10 µM and 8.71 µM
inactive: Potency [5] | Potency [1] | Potency [2] | Potency [3] | max activation [10] 1.48%

Nc1ccc2c(O)cc(S(=O)(=O)O)cc2c1
inactive: Potency [1] | Potency [3]
active: Potency [5] 28.2 µM and 21.7 µM | Potency [2] 48.6 µM and 19.3 µM | Potency [7] 30.7 µM | Potency [6] 35.6 µM and 71 µM

CN(C)CCCN1c2ccccc2Sc2ccc(Cl)cc21
active: Potency [5] 27.3 µM and 26.6 µM | Potency [2] 54.5 µM and 29.8 µM

C=CCCCCCCCCCC
inactive: Potency [5] | Potency [1] | Potency [2] | Potency [3] | Potency [4] | Potency [6]

O=C(CCCN1CCC(O)(c2ccc(Cl)cc2)CC1)c1ccc(F)cc1
61.1 µM (active) and inactive: Potency [2]
48.6 µM (active) and inactive: Potency [4]
inactive: Potency [3]
54.5 µM (active) and inactive: Potency [1]

Nc1cc(Cl)c(N)c(Cl)c1
inactive: Potency [5] | Potency [1] | Potency [2] | Potency [3]
active: Potency [6] 25 µM

CC(=O)[C@@]1(O)CC[C@H]2[C@@H]3C[C@H](C)C4=CC(=O)C=C[C@]4(C)[C@@]3(F)[C@@H](O)C[C@@]21C
inactive: Potency [5] | Potency [1] | Potency [2] | Potency [3] | Potency [8] | Potency [9] | Potency [6]
active: Potency [7] 15.4 µM

IC(I)I
inactive: Potency [5] | Potency [1] | Potency [2] | Potency [3] | max activation [10] -1.04% | Potency [9]

Cc1ccc([N+](=O)[O-])c(C)c1
inactive: Potency [5] | Potency [1] | Potency [2] | Potency [3] | Potency [7] | Potency [6]

CNC[C@H](O)c1ccc(O)c(O)c1
inactive: Potency [1] | activity change, negative = cytotoxicity [2] 0.265% [at 19 µM] | Potency [3] | activity change, negative = cytotoxicity [4] -0.0374% [at 19 µM] | Potency [7] | max activation [10] 1.67% | Potency [8] | Potency [9]

Source: PubChem BioAssay (Tox21)
